PubChem BioAssay AID652010 (The Scripps Research Institute Molecular Screening Center, 2013)
About 4,100 (1.1%) of roughly 370,000 compounds were called active. For the sample, actives were picked, then their nearest neighbours and some compounds at random. Unmarked numbers belong to inactive results.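 Rule for the calls: active = inhibition above the mean over all tested compounds plus 3 SD (cut at about 3.6% in these data); inactive = the rest.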

assay: relief of DAX-1 repression of SF-1 activity – cell-based, luminescence, SF-1 (NR5A1), full-length DAX-1, primary screen (AID 652010); details: HEK293T StAR-luciferase reporter, SF-1/DAX-1 repression relief; at 6.8 µM; active compounds read high;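 note: 0% = DAX-1 cells with DMSO and 100% = cells lacking DAX-1 with DMSO; higher inhibition means more luminescence from relief of DAX-1 repression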

Row | Structure (SMILES) | inhibition
1 | O=C(NCCc1ccc(F)cc1)c1ccc(S(=O)(=O)N2CCCCC2)cc1 | -1.79%
2 | O=C(CSc1nnc(COc2ccccc2)n1Cc1ccco1)c1ccc2ccccc2c1 | -1.45%
3 | COC(=O)c1cc(NC(=O)c2cc(C(C)(C)C)nn2Cc2cccc(C)c2)ccc1N1CCOCC1 | -0.35%
4 | O=C(NCC1COc2ccccc2O1)c1ccc(NC(=O)c2cc(F)ccc2F)cc1 (stereo unspecified) | -1.54%
5 | COc1ccc([C@H]2OC(=O)C[C@H]2C(=O)N2CCN(c3ccccc3F)CC2)cc1OC | 0.35%
6 | C=C(C)C1CC23C(=O)C4(C(=O)c5ccccc5)C[C@@]5(C)CCC(CC2C1(C)C)(C4=O)C35OC (stereo partly specified) | -0.55%
7 | CC(c1c[nH]c2ccccc12)c1c(-c2ccccc2)n(C)c2ccccc12 (stereo unspecified) | -0.37%
8 | COc1cc(OC)c(C(=O)N2CCCC2)cc1OC | -0.07%
9 | O=C(Oc1cccc(NC2=NS(=O)(=O)c3ccccc32)c1)c1ccncc1 | 0.31%
10 | S=C1NC(c2ccccc2)=NCN1c1ccc(Br)cc1 | 0%
11 | CC(C)(C)n1nc(C2CC2)c(Br)c1NC(=O)c1ccccc1F | -1.59%
12 | O=C(NCc1ccccc1)[C@H]1CCCN1C(=O)[C@H]1CCCN1C(=O)N1CCOCC1 | 0.17%
13 | O=C(CN1C(=O)c2ccccc2S1(=O)=O)N1CCc2ccccc21 | -2.91%
14 | CC(C)(C)C1CCC(=NNC(=O)c2ccc(Br)o2)CC1 (stereo unspecified) | 2.87%
15 | CCC(c1ccc(NC(=O)OC(C)(C)C)cc1)c1cc(OC)cc(OC)c1 (stereo unspecified) | -0.05%
16 | O=C1C(C=NCC2CCCO2)=C(O)c2ccccc21 (stereo unspecified) | 4.59% (active)
17 | CCC(C)(C)C1CCC(=NNC(=O)c2ccc(Br)o2)CC1 (stereo unspecified) | 1.82%
18 | NC1=NN(c2cccc(C(=O)O)c2)C(=O)C1 | -0.57%
19 | CN[C@H]1C[C@H]2c3cc(N4CCOCC4)ccc3CCN2C[C@H]1[C@H](C)O | -0.26%
20 | O=S(=O)(NCC1CCCO1)c1ccc2ccccc2c1 (stereo unspecified) | -0.46%
21 | COc1ccc(C(=O)CSc2nnc(NC(=O)C3CC(=O)N(c4cccc(OC)c4)C3)s2)cc1 (stereo unspecified) | -0.22%
22 | Cc1ccc(C(=O)O/N=C(\N)c2ccccn2)cc1Cl | 1.79%
23 | CC[C@]1(O)C[C@@H]2CN(CCc3c([nH]c4ccccc34)[C@@](C(=O)OC)(c3cc4c(cc3OC)N(C)[C@H]3[C@@](O)(C(=O)OC)[C@H](OC(C)=O)[C@]5(CC)C=CCN6CC[C@]43[C@@H]65)C2)C1 | 9.42% (active)

Row | Structure (SMILES) | inhibition
24 | COc1ccc(-c2cn3ccc(C)cc3n2)cc1 | 5.29% (active)
25 | COc1cccc(C(=O)Nc2cc3c(cc2Br)OCCCO3)c1 | 2.47%
26 | O=C(c1c[nH]c2ccccc12)N1CCC(Oc2cccnc2)CC1 | -0.43%
27 | COc1cc(SC)ccc1C(=O)Nc1nc(C)cs1 | -3.74%
28 | O=C(CCS(=O)(=O)Cc1ccccc1)Nc1ccc2c(c1)OCCO2 | -0.13%
29 | O=C(CCc1ccccc1)Nc1ncc([N+](=O)[O-])s1 | 4.52% (active)
30 | CN(C)c1ccc(NC(=O)NC2CCCCN(Cc3ccc(Cl)cc3)C2=O)cc1 (stereo unspecified) | -1.13%
31 | CCOC(=O)N1CCN(C(=O)C[C@H]2C[C@@]3(C(=O)OC)C(=C[C@H](C4CCCC4)O[C@@H]3C)N(Cc3ccccc3)C2=O)CC1 | -0.29%
32 | CCOC(=O)Cn1c2c(n(-c3ccc(F)cc3)c1=O)C=C(c1ccccc1)[C@@H](C)C(C(=O)N(C)C1CCCCC1)=C2 | -1.69%
33 | Cc1nc2ccc(C(=O)N3CCN(C(=O)C(C)(C)C)CC3)cc2n1C1CCCC1 | 1.16%
34 | Cc1nc2cc(NCc3cccs3)ccc2n1C | 2.41%
35 | Cc1cc(C(=O)NCCc2ccc(Cl)cc2)c(C)o1 | 5.45% (active)
36 | C#CCNC(=O)C[C@H]1C[C@@]2(C(=O)OC)C(=C[C@H](C(C)C)O[C@@H]2C2CC2)N(Cc2ccco2)C1=O | 0.65%
37 | CCOc1ccc2nc(C(=O)N3CCCC(C)C3)sc2c1 (stereo unspecified) | 4.1% (active)
38 | O=C(C1CCC(=O)N(C2CC2)C1)N1CCN(c2ccc(Cl)cc2)CC1 (stereo unspecified) | -0.61%
39 | COCCNC(=S)N(C)[C@H]1C[C@H]2c3[nH]c4ccccc4c3CCN2C[C@H]1[C@H](C)O | 1.22%
40 | COc1ccc(/C=C/C(=O)OCC(=O)NC2CCCCCC2)cc1OC | 2.29%
41 | CCC(=O)Nc1ccc2c(c1)C(=O)N(C)[C@@H]1CC[C@@H](CC(=O)NCCc3ccccc3)O[C@H]1CO2 | 0.25%
42 | CCc1cc(C(=O)N(CC)CC(=O)Nc2c(F)cccc2F)sc1C | -0.69%
43 | COc1ccc(C2=CN(Cc3ccccc3)C(c3ccc(OC)cc3)CC2=O)cc1 (stereo unspecified) | -1.09%
44 | CCOC(=O)N1CCN(C(=O)C[C@@H]2C(=O)N(CCc3ccc(Cl)cc3)C3=CCCC[C@]32C(=O)OCC)CC1 | -2.96%
45 | Cc1ccc(C(=O)Nc2ccc(C)c(S(=O)(=O)N(C)C)c2)s1 | 4.23% (active)
46 | CCOC(=O)C1=C(C)NC2=C(C(=O)CC(C)(C)C2)C1c1ccc2c(c1)OCO2 (stereo unspecified) | -0.98%

Row | Structure (SMILES) | inhibition
47 | COc1ccc(-n2c(COc3ccc(C)cc3)nnc2SCC(=O)Nc2ccc(Oc3ccccc3)cc2)cc1 | -1.51%
48 | COc1cccc(Nc2nnc(SCC(=O)N3CC(C)OC(C)C3)s2)c1 (stereo unspecified) | 0.08%
49 | CCOC(=O)[C@]12CCCCC/C=C\1N(Cc1ccc(OC)cc1)C(=O)[C@H]2CC(=O)N1CCOCC1 | -0.42%
50 | O=C1N(c2ccccc2)C(=Nc2ccccc2)SC12CC2 | -0.44%
51 | O=C(Nc1ccc2ccccc2c1[N+](=O)[O-])c1ccccc1 | 5% (active)
52 | O=C(CSc1nc2ccccc2n1Cc1ccccc1)NNC(=S)Nc1ccccc1 | -1.17%
53 | CCCCSc1nnc(-c2ccc(NC(=O)CC)cc2)n1C | -0.29%
54 | O=C(NCCc1ccccn1)c1nc(Cn2cc([N+](=O)[O-])cn2)no1 | 0.2%
55 | O=C(NCc1ccccc1Cl)C1CCCN1S(=O)(=O)c1ccc(F)cc1 (stereo unspecified) | -0.27%
56 | CC(C)c1ccc(Nc2nnc(SCC(=O)c3nnc(-c4ccccc4)o3)s2)cc1 | 5.21% (active)
57 | COc1cc(/C=C/CO)cc(OC)c1O[C@@H]1O[C@H](CO)[C@@H](O)[C@H](O)[C@H]1O | 0.72%
58 | O=C(Nc1ccc2oc(-c3ccccc3F)nc2c1)c1ccco1 | 4.4% (active)
59 | CCOCCCNC(=O)c1cc2c(=O)n3ccccc3nc2s1 | 0.63%
60 | CN(C)CCN(C(=O)CN1C(=O)c2ccccc2C1=O)c1nc2cc3c(cc2s1)OCCO3 | 4.33% (active)
61 | COC(=O)c1ccc2nc(-c3ccc(F)cc3)c(Cc3ccc(C)cc3)n2c1 | 0.98%
62 | S=C(NN=Cc1ccccn1)Nc1ccccn1 | 3.77% (active)
63 | Cc1cc(C(=O)NN=C/C=C/c2ccco2)n[nH]1 | 0.49%
64 | Cc1nn(-c2ccc([N+](=O)[O-])cc2)c(N)c1-c1ccccc1 | 4.84% (active)
65 | Cn1c(-c2ccco2)nc2cc3ccccc3cc21 | 4.28% (active)
66 | COC(=O)c1c(-c2ccc(OC)cc2)c2c(c3c4cc(OC)ccc4n(S(=O)(=O)c4ccc(F)cc4)c13)C(=O)N(C)C2 | -2.04%
67 | CC1CN/C(=C\C(=O)c2ccc(Br)cc2)C(=O)N1 (stereo unspecified) | 4.26% (active)
68 | O=C(COc1ccc(Cl)cc1)N1CCN(S(=O)(=O)c2ccc(Cl)cc2)CC1 | -0.62%
69 | COC(=O)C[C@H]1CC[C@H]2[C@H](COc3ccc(NC(=O)C4CC4)cc3C(=O)N2C)O1 | 1.68%

Row | Structure (SMILES) | inhibition
70 | O=C(NCC(=O)N1CCCC(C(F)(F)F)C1)c1ccccc1F (stereo unspecified) | 4.23% (active)
71 | COC(=O)[C@]12C[C@H](CC(=O)NCc3cccs3)C(=O)N(CCc3ccc(OC)c(OC)c3)C1=C[C@H](C(C)C)O[C@@H]2C1CC1 | 0.43%
72 | COc1ccc(C(=O)COC(=O)CN2C(=O)C3CC=CCC3C2=O)c(OC)c1 (stereo unspecified) | 1.03%
73 | COc1cc(NC(=O)C2CCCN(S(=O)(=O)c3ccc(C(C)(C)C)cc3)C2)cc(OC)c1 (stereo unspecified) | 0.97%
74 | COc1ccc(N(CC(=O)N2CCCCCC2)S(=O)(=O)c2ccccc2)cc1 | -0.37%
75 | Cc1csc(SCC(=O)Nc2sccc2C#N)n1 | 10.3% (active)
76 | COc1cccc2cc(C(C)N(CCCN3CCOCC3)C(=O)Nc3ccc(Cl)cc3)oc12 (stereo unspecified) | -0.37%
77 | COc1ccccc1C(=O)NCCC(=O)NCC(c1ccco1)N1CCCCC1 (stereo unspecified) | 0.45%
78 | CCCC(=O)C1=C(N(C)c2ccccc2)CC(C)(C)C(C(=O)OC)C1=O (stereo unspecified) | 0.24%
79 | COC(=O)[C@@]12CCCCC=C1N(CCc1ccc(Cl)cc1)C(=O)[C@H]2CC(=O)NCc1ccc(OC)c(OC)c1 | -1.83%
80 | Cc1ccc(-n2c(SCC(=O)Nc3ccc(S(=O)(=O)Nc4nccs4)cc3)nnc2-c2ccccn2)cc1 | 0.28%
81 | O=S1(=O)c2c(cccc2N2CC[C@H](O)C2)O[C@@H]2CCN1C2 | -0.61%
82 | Cn1nc(-c2ccccc2)c(CSc2cccc(Cl)c2)c1Cl | -0.99%
83 | COc1ccc(/C=C/C(=O)OCC(=O)N2CCN(S(=O)(=O)c3ccc(C)cc3C)CC2)cc1OC | -1.45%
84 | COC(=O)c1cc(S(=O)(=O)N2CCN(C(=O)C3CCCO3)CC2)cn1C (stereo unspecified) | 0.73%
85 | O=S1(=O)c2c(cccc2N2CCCC2)O[C@H](COCc2ccccc2)CN1C1CC1 | -1.16%
86 | CCCCC[C@H](C)N1C[C@@H](COCc2ccccc2)Oc2cc(N3CC[C@@H](N(C)C)C3)ccc2S1(=O)=O | 0.28%
87 | Brc1ccc(C2CC(c3ccccc3)=Nc3ccccc3N2)cc1 (stereo unspecified) | 3.86% (active)
88 | Cc1ccc(NC(=O)Cc2cccc(F)c2)c(S(=O)(=O)N2CCOCC2)c1 | -1.09%
89 | CC(C)c1cc(C(=O)N/N=C/c2ccoc2)c(O)c(C(C)C)c1 | -0.83%
90 | CCC(=O)NC(=Nc1nc2ccccc2s1)NC(=O)CC | 3.92% (active)
91 | Cc1ccccc1CS(=O)(=O)Cc1ccc(C(=O)Nc2ccc(Cl)cc2)o1 | -3.88%
